# Data as given in ChEMBL document CHEMBL3988442, “University of Dundee, Small-Polar-MMV Screening Library” (2021).
# Potency and affinity values are given separately.
# Target: Protein translocase subunit SecA (Escherichia coli (strain K12)) (UniProt P10408)
# Test: Assay to Identify E. coli SecA ATPase Inhibitors
# Type: functional
# Design: scale not given: direction of the effect not stated beside the values
# Details: 30 µM
# Protein translocase subunit SecA (Escherichia coli (strain K12)), sequence (P10408 whole entry): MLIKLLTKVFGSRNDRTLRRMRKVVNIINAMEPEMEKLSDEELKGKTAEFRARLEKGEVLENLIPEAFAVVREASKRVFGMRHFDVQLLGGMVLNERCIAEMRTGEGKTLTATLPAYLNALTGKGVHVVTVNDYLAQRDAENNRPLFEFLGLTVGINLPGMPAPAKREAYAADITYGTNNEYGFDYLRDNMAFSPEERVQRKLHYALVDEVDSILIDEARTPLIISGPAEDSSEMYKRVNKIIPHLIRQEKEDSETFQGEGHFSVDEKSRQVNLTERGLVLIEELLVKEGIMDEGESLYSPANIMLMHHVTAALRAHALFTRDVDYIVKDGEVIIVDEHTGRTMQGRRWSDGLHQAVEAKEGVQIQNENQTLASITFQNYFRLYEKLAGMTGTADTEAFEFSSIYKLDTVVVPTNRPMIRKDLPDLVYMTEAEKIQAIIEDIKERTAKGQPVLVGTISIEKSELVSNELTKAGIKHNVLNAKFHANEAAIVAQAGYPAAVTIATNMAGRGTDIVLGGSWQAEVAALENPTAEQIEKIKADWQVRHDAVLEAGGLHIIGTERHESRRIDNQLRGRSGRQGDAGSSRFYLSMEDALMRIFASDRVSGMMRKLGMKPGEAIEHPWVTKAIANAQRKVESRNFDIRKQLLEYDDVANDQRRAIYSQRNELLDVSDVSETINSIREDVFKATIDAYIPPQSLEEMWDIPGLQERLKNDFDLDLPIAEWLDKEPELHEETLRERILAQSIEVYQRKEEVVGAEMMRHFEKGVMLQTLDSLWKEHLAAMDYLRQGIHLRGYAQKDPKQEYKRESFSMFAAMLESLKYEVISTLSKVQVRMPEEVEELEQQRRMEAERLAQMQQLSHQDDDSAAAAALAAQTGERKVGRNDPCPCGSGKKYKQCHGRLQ
row,Structure (SMILES),Percent Effect [%]
1,CCn1cnnc1CNC(=O)N1CCC(Cc2cccnc2)CC1,-2.15
2,Cc1nc(CN2CCCC(NCc3c(C)nc4sccn34)C2)no1 (stereo not drawn),-2.09
3,Cn1nc2c(cc1=O)CN(CCc1nc3ccccc3c(=O)[nH]1)CC2,-4.31
4,COc1ccc(CNC(=O)NCc2c(C)cc(C)[nH]c2=O)cc1,-5.07
5,CN(C)C(=O)NC1COC2(CCN(Cc3nccn3C)CC2)C1 (stereo not drawn),0.893
6,O=C(CN1CCC(C(=O)c2cc(F)ccc2F)CC1)NC1CCCC1,-10.1
7,CCN1C[C@H]2CCN(C(=O)NC3CCCC3)CC[C@H]2S1(=O)=O,2.4
8,CCC1=N[C@@]2(CC[C@@H]3CN(Cc4ccccc4F)C[C@@H]32)C(=O)N1CC,-5.1
9,CN1CCC(Oc2ccc(NC(=O)c3ccccc3Br)cc2)CC1,-0.903
10,Cc1cc(C(=O)NCC2COCc3c(C)nnn3C2)no1 (stereo not drawn),-6.44
11,Cc1cnc(CNC(=O)NCc2cccnc2N(C)C)s1,-3.06
12,CCCNC(=O)N1CCN(Cc2cc(C)no2)CC1,-3.25
13,COc1cccc2c1ccn2CCC(=O)N1CCCC(C(=O)O)C1 (stereo not drawn),-4.55
14,Cc1csc(CNC(=O)NCC(O)c2cccc(Cl)c2)n1 (stereo not drawn),-1.7
15,Cc1noc(Cl)c1CCC(=O)N1CCN(c2ncccn2)CC1,-1.95
16,Cc1ccccc1-c1cncc(C2CCN(C)CC2)n1,-3.38
17,Cc1ccc(CN2CCOC3(CCCN(C(=O)c4ccco4)C3)C2)s1 (stereo not drawn),-0.789
18,CS(=O)(=O)NCc1nnc2n1CCN(CC1CC1)C2,-5.86
19,Cc1ccc(=O)n(CC2(O)CCN(Cc3cnc(C)nc3)CC2)n1,-6.32
20,CN(C)S(=O)(=O)N1CCCC1CC(=O)c1cccs1 (stereo not drawn),2.35

row,Structure (SMILES),Percent Effect [%]
1,COc1cc(CNC2CCc3nc(C(C)C)nn3C2)cc2c1OCO2 (stereo not drawn),-3.28
2,CCOCC1CN(Cc2ccoc2)Cc2nn(CC3CC3)cc21 (stereo not drawn),-7.41
3,O=C(c1cc(COc2ccc3c(c2)OCO3)[nH]n1)N1CCCC1,-4.35
4,CCCS(=O)(=O)N1CCC(NC(=O)c2cc(C)c(CC)s2)CC1,-1.6
5,CCOC(=O)C1CCN(C(=O)Cn2ccc3cc(Br)ccc32)CC1,-3.71
6,CCOc1cc(C)ccc1NC(=O)N(C)Cc1cnn(C)c1,-3.73
7,COc1ccc(C(=O)N2CCC(Nc3ccc(C)nn3)CC2)c(F)c1,-1.36
8,CC(C)CCc1noc(CN2CCCN(C(=O)c3ccco3)CC2)n1,-5.45
9,Cc1noc2nc(C3CCN(Cc4ccncc4)CC3)cc(C(F)F)c12,-9.38
10,COCC1CN(Cc2ccc(C)o2)Cc2cn(C)nc21 (stereo not drawn),-1.58
11,Cc1cnn(CCNCc2ccccc2Oc2cccnc2)c1,-0.645
12,CN(CCCC#N)C1CCCN(Cc2noc(C3CC3)n2)C1 (stereo not drawn),-1.64
13,Cc1cc(C)nc(CCNC(=O)[C@H]2CNC[C@@H](C(=O)N3CCCC3)C2)n1,-5
14,CCOc1cc(C)nc(N2CCN(C(=O)CC)CC2)n1,-4.4
15,Cn1ccc(C(=O)N2CCCC(Cc3cccc4ncccc34)C2)n1 (stereo not drawn),-7.55
16,CCn1ccnc1CN1CCN(CCOc2ccccc2OC)CC1,-1.18
17,O=S(=O)(N(Cc1ccccn1)C1CC1)N1CCCC1c1ccco1 (stereo not drawn),-4.42
18,Cn1ncc2c(=O)[nH]c(CN3CCCC3Cc3ccccc3)nc21 (stereo not drawn),-2.29
19,CC1CN(CC(=O)Nc2cccnc2)CCN1c1nccs1 (stereo not drawn),-0.157

# Target: T1, Ubiquitin-activating enzyme e1, putative (Leishmania donovani (strain BPK282A1)) (UniProt E9BSI1)
# T1 sequence (whole entry): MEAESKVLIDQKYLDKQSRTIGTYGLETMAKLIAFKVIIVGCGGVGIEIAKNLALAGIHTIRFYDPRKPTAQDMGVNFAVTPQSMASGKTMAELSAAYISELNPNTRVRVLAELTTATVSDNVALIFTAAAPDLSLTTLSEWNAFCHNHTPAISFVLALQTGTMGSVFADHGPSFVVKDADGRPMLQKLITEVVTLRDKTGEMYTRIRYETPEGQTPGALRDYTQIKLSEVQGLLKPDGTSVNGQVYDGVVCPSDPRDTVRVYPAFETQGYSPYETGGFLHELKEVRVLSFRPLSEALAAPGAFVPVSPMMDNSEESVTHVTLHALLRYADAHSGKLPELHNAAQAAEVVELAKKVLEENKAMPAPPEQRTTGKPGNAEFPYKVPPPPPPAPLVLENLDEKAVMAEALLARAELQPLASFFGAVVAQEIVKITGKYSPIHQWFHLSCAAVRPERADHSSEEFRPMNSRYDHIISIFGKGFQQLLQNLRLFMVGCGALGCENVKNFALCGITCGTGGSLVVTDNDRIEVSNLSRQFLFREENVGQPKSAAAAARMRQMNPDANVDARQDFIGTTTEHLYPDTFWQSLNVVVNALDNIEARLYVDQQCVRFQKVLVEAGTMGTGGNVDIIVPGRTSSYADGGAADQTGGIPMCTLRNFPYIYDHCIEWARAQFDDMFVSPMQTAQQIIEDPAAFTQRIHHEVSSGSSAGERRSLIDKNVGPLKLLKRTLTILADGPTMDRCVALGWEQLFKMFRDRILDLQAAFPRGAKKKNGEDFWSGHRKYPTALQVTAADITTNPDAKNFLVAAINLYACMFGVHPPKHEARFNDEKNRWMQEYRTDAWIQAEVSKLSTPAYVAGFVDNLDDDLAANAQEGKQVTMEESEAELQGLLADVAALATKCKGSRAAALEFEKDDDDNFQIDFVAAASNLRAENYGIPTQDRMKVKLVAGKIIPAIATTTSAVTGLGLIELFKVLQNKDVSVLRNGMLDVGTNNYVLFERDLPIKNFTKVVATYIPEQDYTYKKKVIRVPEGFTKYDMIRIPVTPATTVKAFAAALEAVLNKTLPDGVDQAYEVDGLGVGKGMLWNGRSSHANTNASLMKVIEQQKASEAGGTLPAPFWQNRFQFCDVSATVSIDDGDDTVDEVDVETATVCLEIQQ
# Test: Leishmania donovani Ubiquitin Activating Enzyme (LdE1)
# Type: functional
# Design: scale not given: direction of the effect not stated beside the values
# Details: 30 µM
row,Structure (SMILES),Percent Effect [%]
1,CCn1cnnc1CNC(=O)N1CCC(Cc2cccnc2)CC1,-2.6
2,Cc1nc(CN2CCCC(NCc3c(C)nc4sccn34)C2)no1 (stereo not drawn),5.2
3,Cn1nc2c(cc1=O)CN(CCc1nc3ccccc3c(=O)[nH]1)CC2,5.48
4,COc1ccc(CNC(=O)NCc2c(C)cc(C)[nH]c2=O)cc1,13.2
5,CN(C)C(=O)NC1COC2(CCN(Cc3nccn3C)CC2)C1 (stereo not drawn),5.2
6,O=C(CN1CCC(C(=O)c2cc(F)ccc2F)CC1)NC1CCCC1,-5.26
7,CCN1C[C@H]2CCN(C(=O)NC3CCCC3)CC[C@H]2S1(=O)=O,14.7
8,CCC1=N[C@@]2(CC[C@@H]3CN(Cc4ccccc4F)C[C@@H]32)C(=O)N1CC,0
9,CN1CCC(Oc2ccc(NC(=O)c3ccccc3Br)cc2)CC1,-2.6
10,Cc1cc(C(=O)NCC2COCc3c(C)nnn3C2)no1 (stereo not drawn),2.6
11,Cc1cnc(CNC(=O)NCc2cccnc2N(C)C)s1,-2.6
12,CCCNC(=O)N1CCN(Cc2cc(C)no2)CC1,23.7
13,COc1cccc2c1ccn2CCC(=O)N1CCCC(C(=O)O)C1 (stereo not drawn),5.26
14,Cc1csc(CNC(=O)NCC(O)c2cccc(Cl)c2)n1 (stereo not drawn),8.11
15,Cc1noc(Cl)c1CCC(=O)N1CCN(c2ncccn2)CC1,10.5
16,Cc1ccccc1-c1cncc(C2CCN(C)CC2)n1,-6.76
17,Cc1ccc(CN2CCOC3(CCCN(C(=O)c4ccco4)C3)C2)s1 (stereo not drawn),15.6
18,CS(=O)(=O)NCc1nnc2n1CCN(CC1CC1)C2,8.11
19,Cc1ccc(=O)n(CC2(O)CCN(Cc3cnc(C)nc3)CC2)n1,6.76
20,CN(C)S(=O)(=O)N1CCCC1CC(=O)c1cccs1 (stereo not drawn),2.7

row,Structure (SMILES),Percent Effect [%]
1,COc1cc(CNC2CCc3nc(C(C)C)nn3C2)cc2c1OCO2 (stereo not drawn),2.63
2,CCOCC1CN(Cc2ccoc2)Cc2nn(CC3CC3)cc21 (stereo not drawn),-2.7
3,O=C(c1cc(COc2ccc3c(c2)OCO3)[nH]n1)N1CCCC1,-5.48
4,CCCS(=O)(=O)N1CCC(NC(=O)c2cc(C)c(CC)s2)CC1,2.67
5,CCOC(=O)C1CCN(C(=O)Cn2ccc3cc(Br)ccc32)CC1,14.7
6,CCOc1cc(C)ccc1NC(=O)N(C)Cc1cnn(C)c1,10.8
7,COc1ccc(C(=O)N2CCC(Nc3ccc(C)nn3)CC2)c(F)c1,1.27
8,CC(C)CCc1noc(CN2CCCN(C(=O)c3ccco3)CC2)n1,-8.22
9,Cc1noc2nc(C3CCN(Cc4ccncc4)CC3)cc(C(F)F)c12,1.35
10,COCC1CN(Cc2ccc(C)o2)Cc2cn(C)nc21 (stereo not drawn),10.7
11,Cc1cnn(CCNCc2ccccc2Oc2cccnc2)c1,11.4
12,CN(CCCC#N)C1CCCN(Cc2noc(C3CC3)n2)C1 (stereo not drawn),15.3
13,Cc1cc(C)nc(CCNC(=O)[C@H]2CNC[C@@H](C(=O)N3CCCC3)C2)n1,0
14,CCOc1cc(C)nc(N2CCN(C(=O)CC)CC2)n1,5.41
15,Cn1ccc(C(=O)N2CCCC(Cc3cccc4ncccc34)C2)n1 (stereo not drawn),14.9
16,CCn1ccnc1CN1CCN(CCOc2ccccc2OC)CC1,0
17,O=S(=O)(N(Cc1ccccn1)C1CC1)N1CCCC1c1ccco1 (stereo not drawn),16.2
18,Cn1ncc2c(=O)[nH]c(CN3CCCC3Cc3ccccc3)nc21 (stereo not drawn),15.8
19,CC1CN(CC(=O)Nc2cccnc2)CCN1c1nccs1 (stereo not drawn),2.7
